The list is not random: actives were taken first. Their share in the collection is about 3.7%.
RE007 growth inh: less growth of the S. pombe RE007 Vpr strain. actives 0.21% (n = 360,000). Potency, µM (top dose mostly 92.2 µM), for inactives: at the highest dose activity change, negative = less growth, usual class: inhibitors. AID 651644. S. pombe RE007 Vpr strain, BacTiter-Glo ATP luminescence, 24 h; active means well fitted falling curve with a large enough effect; inconclusive means small, poorly fitted or top-dose-only effect; inactive means no such curve, though single readings can be large or run the other way; further: nearly all actives have a fitted effect of over 50% in size
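Fission yeast strain RE007, carrying one chromosomally integrated HIV-1 vpr copy, was seeded at OD 0.01 in PMG+AL medium with 23 nL pinned compound. After 24 h at 30 °C and 99% humidity, viability was read by BacTiter-Glo luminescence.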
Tb PYK inh: T. brucei pyruvate kinase inhibition; actives 0.12% (n = 410,000); Potency, µM (doses to about 76.8 µM), for inactives: at the top dose activity, negative = inhibition, hits mostly inhibitors; TbPYK enzyme, Kinase-Glo Plus ATP luminescence, 45 min; further: nearly all actives have a fitted effect of over 50% in size
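Quantitative HTS: titrated library compounds versus trypanosomal pyruvate kinase in TEA buffer (pH 7.2) containing KCl, MgCl2, BSA and Tween-20. Reactions were initiated with ADP, 130 uM final. Kinase-Glo Plus luminescence was read after 45 min at RT.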
Sm TGR inh: S. mansoni TGR enzyme inhibition; Q962Y6; Potency, µM (doses to about 114 µM), inactives show at the top dose activity change, negative = inhibition, most hits filed as inhibitors; actives 3% (n = 360,000); AID 485364; purified TGR, DTNB reduction, TNB absorbance 405 nm; further: nearly all actives have a fitted effect of over 60% in size
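Kinetic colorimetric format: TGR-catalysed, NADPH-driven DTNB reduction monitored via TNB absorbance. Enzyme dispensed at 20 nM; compound exposure 15 min at room temperature before reaction start.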
FMDV inh: foot and mouth disease virus antiviral activity; Potency, µM (doses to about 57.9 µM), for inactives: top-dose activity change, negative = inhibition, most hits filed as inhibitors; FMDV antiviral cell-based qHTS; actives 1.2% (n = 410,000); calls by dose curve; tested in HEK293T cells; further: read-out not given here; nearly all actives have a fitted effect of over 45% in size
* marks the source's active call; other numbers are inactive results; u = inconclusive; x = no result given; [ ] = dose if it differs, or a comment. Unless noted, the call rests on the fitted dose curve; in most records, active means well fitted curve in the direction sought with a large enough effect; inconclusive means small, poorly fitted or top-dose-only effect, or another doubt; inactive means no such curve, though single readings can be large; an effect the other way counts as inactive or inconclusive. On the % scale 0 is the no-effect control and ±100 the full control effect; potency means the concentration at half of the fitted maximal effect.

SMILES | RE007 growth inh | Tb PYK inh | Sm TGR inh | FMDV inh
O=C(COC(=O)Cc1ccccc1)Nc1ncc(Cl)cc1Cl | -8.7% | -2.8% | -26.1% | -17.8%
O=C1C2C3C=CC(C3)C2C(=O)N1CNc1ccc(O)cc1 (stereo not drawn) | x | x | 44.7µM* | x
N#C/C(=C\c1ccc(O)c(O)c1)S(=O)(=O)c1ccccc1 | -3.5% | -10.2% | 44.7µM* | 6.0%
CN(C)c1cc(-c2ccc(Cl)c(Cl)c2)oc(=O)c1Cl | 6.7% | 2.0% | 39.8µM* | 13.9%
C=C1CCC2C(CC2(C)C)C(=O)CCC1O (stereo not drawn) | x | x | x | 29.8%
O=C(NCc1ccc(Cl)cc1)C(=O)NCC(c1cccs1)S(=O)(=O)c1ccc(Cl)cc1 (stereo not drawn) | x | 1.0% | u | 0.0%
CC(=O)c1c(C)oc2c1C(=O)c1ccccc1C2=O | u | -9.5% | 3.6% | u
Cc1ccc(-c2cc(NC(=O)CCl)n(-c3ccccc3)n2)cc1 | u | u | u | 22.4µM*
COC(=O)CSc1nc2c(c(-c3ccc(O)cc3)c1C#N)CCCC2 | 44.5% | -1.4% | x | -6.2%
C=CCn1c(SCc2ccc(C(=O)Nc3nccs3)cc2)nnc1-c1ccc(C)c(Cl)c1 | x | -5.5% | 0.6% | 28.2µM*
CC(C)(C)c1ccc(S(=O)(=O)N2CCN(Cc3noc(CCC(=O)N4CCCCC4)n3)CC2)cc1 | x | 1.0% | -3.0% | -27.4%
NC(=O)COc1ccc(C(=O)/C=C2/C(=O)Nc3ccccc32)cc1 | 6.7% | -4.4% | 0.0% | u
Cc1nc2ccc(NC(=S)NCc3ccccc3)cc2nc1C | 30.1% | -1.0% | 39.8µM* | -2.5%
COc1ccccc1C(c1c(N)n(C)c(=O)n(C)c1=O)C(C)[N+](=O)[O-] (stereo not drawn) | u | -4.7% | -21.7% | 8.5%
COc1ccc(/C=N/NC(=O)c2ccccc2Cl)cc1CSc1nc2ccccc2s1 | 8.1% | 3.6% | 5.0% | 8.7%
Cc1ccc(/C=C2\C(=O)Nc3ccccc32)o1 | -27.8% | u | 25.1µM* | 31.8%
CC(=O)c1cccc(CN2CCC(C(=O)Nc3cccc(-c4ccn[nH]4)c3)CC2)c1 | -14.5% | 6.8% | -6.1% | 31.6µM*
CC(=O)c1ccc(OCC(C)C)c(CC(C(N)=O)C(N)=O)c1 | -11.8% | 4.9% | -22.7% | x
COCCNC(=O)COc1ccc(OCCNC[C@@H](O)COc2ccccc2)cc1 | x | x | x | -22.8%
CC(C)CSc1oc(-c2ccco2)nc1S(=O)(=O)c1ccccc1 | 10.5% | -2.7% | 44.7µM* | 18.0%
O=C(NC(=S)Nc1ccc2c(c1)OCCO2)c1ccccc1 | -3.5% | 2.8% | 8.91µM* | -16.8%
CCOc1ccc(C(=O)NC2C(=O)N3C(C(=O)O)=C(COC(C)=O)CSC23)cc1OCC (stereo not drawn) | -24.0% | 0.4% | 22.4µM* | -7.4%
COc1ccc(CC(=O)NC2CC(=O)N(c3ccc(C)c(C)c3)C2)cc1OC (stereo not drawn) | x | -9.0% | 0.3% | -2.0%
CC(=O)c1cccc(NC(=O)c2cc(-c3ccco3)nc3ccccc23)c1 | -16.7% | 6.8% | 25.1µM* | -12.0%
Cc1nc(C)c(-c2ccc(SCC(=O)Nc3cccc(C)c3C)nn2)s1 | x | 2.0% | 0.4% | -26.4%
SMILES | RE007 growth inh | Tb PYK inh | Sm TGR inh | FMDV inh
Cc1ccc(S(=O)(=O)c2nnn3c2nc(NC2CCCCCC2)c2sccc23)cc1C | x | -1.7% | 6.2% | 0.0%
CCOC(=O)c1ccc(N=Cc2c(O)c3ccccc3oc2=O)cc1 | -0.5% | -8.4% | -1.7% | -3.9%
ClC1=C(Cl)[C@]2(Cl)[C@@H]3[C@H]4C[C@H]([C@@H]5O[C@H]45)[C@@H]3[C@@]1(Cl)C2(Cl)Cl | x | x | x | -29.2%
Cc1ccc(C)c(NC(=O)CSc2ccc(-c3ccco3)nn2)c1 | 22.1% | 0.7% | 12.6µM* | -16.3%
CCCn1nnc(NC(=O)/C=C/c2ccccc2)n1 | -11.2% | -6.4% | 3.1% | 41.3%
Cc1ccc(S(=O)(=O)NNC(=O)C(=O)NNS(=O)(=O)c2ccc(C)cc2)cc1 | u | -0.9% | 0.3% | -17.4%
COc1ccc(C(c2oc(CO)cc(=O)c2O)c2oc(CO)cc(=O)c2O)cc1 | 3.1% | -0.9% | 35.5µM* | -0.8%
Cc1cc(-c2cc(-c3ccc(Cl)cc3)nc(N)c2C#N)co1 | 44.7µM* | u | 3.16µM* | -14.6%
O=C1/C(=C\c2ccc(-c3ccccc3Cl)o2)SC(=S)N1CC1CCCO1 (stereo not drawn) | -3.5% | -2.3% | -29.0% | 19.2%
Cc1cccc(CN2C(=O)c3ccccc3Sc3ccc(C(=O)NC4CCCCC4)cc32)c1 | x | 1.6% | 8.8% | -3.3%
Cn1c(N)c(Sc2ccc([N+](=O)[O-])cc2)c(=O)n(C)c1=O | -7.8% | 1.3% | 3.1% | -1.9%
CCc1nnc(NC(=O)/C=C/c2ccco2)s1 | -1.8% | -8.1% | 39.8µM* | 44.2%
CC(=O)Nc1ccc(SC[C@H](c2ccccc2)N2CCN(CCc3ccccc3)CCC2=O)cc1 | x | x | 14.1µM* | x
CC(C)C(C(=O)NCC1CCCO1)N(CC1CCCO1)C(=O)CNS(=O)(=O)c1ccccc1 (stereo not drawn) | 10.4% | -2.0% | 0.0% | -1.4%
Cc1ccc(CS(=O)(=O)c2ccc(C(=O)N3CCCCC3)cc2[N+](=O)[O-])cc1 | 22.3% | -0.5% | 17.8µM* | u
CCCn1nnc(NC(=O)/C=C/c2ccco2)n1 | -1.1% | -3.7% | 5.62µM* | 0.0%
O=C(O)CCc1ccc(-c2cccs2)o1 | u | u | 0.708µM* | x
S=C(Nc1ccccc1)Nc1nccs1 | x | -2.4% | 11.2µM* | 34.3%
Cc1ccccc1-n1nc2c(c1NC(=O)c1ccco1)CS(=O)(=O)C2 | -6.4% | -1.1% | 44.7µM* | -3.8%
CC(=O)O[C@H]1CC[C@H]2[C@@H]3CCC4=CC(=O)CCC4=C3C=C[C@]12C | x | 3.5% | x | x
COc1ccccc1Nc1cc(C(=O)NCCCN(C)c2ccccc2)c2ccccc2n1 | x | 1.8% | -5.5% | -16.2%
COc1ccccc1N1CCN(C(=S)Nc2ccc(S(=O)(=O)N3CCOCC3)cc2)CC1 | 2.4% | 2.1% | -0.9% | 25.1µM*
CC(=O)c1ccc(N2CCN(S(=O)(=O)c3cc(-c4onc(C)c4C)ccc3C)CC2)cc1 | x | -10.6% | -0.1% | u
c1ccc(-c2nnc(-c3ccccc3)nn2)cc1 | 0.4% | u | 17.6% | -38.4%
CCOC(=O)c1c(C)oc2c1c(C(c1ccccc1)N1CCOCC1)c(O)c1ccccc12 (stereo not drawn) | u | 1.9% | 10µM* | 74.2%
SMILES | RE007 growth inh | Tb PYK inh | Sm TGR inh | FMDV inh
CC1CN(c2ccccc2)c2nc3c(c(=O)[nH]c(=O)n3C)n2C1 (stereo not drawn) | 4.2% | 0.6% | 89.1µM* | -23.0%
O=C(NCc1ccco1)/C(=C\c1ccco1)NC(=O)c1ccc(Br)o1 | -18.7% | -12.1% | 28.2µM* | 16.6%
Cc1ccccc1C(=O)OCc1cc(=O)n2nc(C(C)C)sc2n1 | x | -1.2% | 4.7% | 36.1%
COc1cc(OC)c(OC)cc1CN1CCCC(n2cc(C(=O)N3CCCCC3)nn2)C1 (stereo not drawn) | x | x | x | -5.9%
CC(C)c1ccc(/C=N/NC(=O)c2ccccn2)cc1 | 17.6% | -15.6% | -16.9% | 12.6µM*
O=C(CSc1nnc(-c2ccc(O)cc2)o1)c1ccc(Br)cc1 | x | 0.0% | -0.4% | 0.0%
O=[N+]([O-])c1cc(S(=O)(=O)N2CCCCCC2)ccc1F | -0.4% | -15.6% | 22.4µM* | u
